From PubChem BioAssay (NCI) come the findings set out here.

The nature of assay [1]: NCI Yeast Anticancer Drug Screen. Data for the rad50 strain (AID 155).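 Note: 0% = growth of vehicle-only cultures of the same strain.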 To be noted: S. cerevisiae rad50 strain growth inhibition; at 50.0 µM; stronger effect = higher value. The essentials:
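Relative growth inhibition (compound vs vehicle) was measured in yeast with a defined repair-gene alteration.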

A short description of assay [2]: NCI Yeast Anticancer Drug Screen. Data for the mec2-1 strain (AID 157). To be noted: S. cerevisiae mec2-1 strain, at 50.0 µM, stronger effect = higher value. In short, it runs like this:
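Growth inhibition is read against vehicle-treated controls after compound exposure of the mec2-1 yeast strain, which is defective in DNA damage repair or cell cycle control.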

The nature of assay [3]: NCI Yeast Anticancer Drug Screen. Data for the sgs1 mgt1 strain (AID 161).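 Note: 0% = growth of cultures given vehicle only.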 To be noted: S. cerevisiae sgs1 mgt1 strain, at 50.0 µM, stronger effect = higher value. In short, it runs like this: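 This yeast growth screen uses a strain with defined DNA-repair lesions; compound-treated growth is compared with vehicle-treated growth.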
The nature of assay [4]: NCI Yeast Anticancer Drug Screen. Data for the cln2 rad14 strain (AID 165).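 Note: 0% = growth equal to vehicle treated cultures.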 To be noted: S. cerevisiae cln2 rad14 strain, at 50.0 µM, stronger effect = higher value. The essentials:
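Growth inhibition, relative to vehicle-treated controls, is the read-out. The test organism is a yeast strain with defined genetic alterations, cln2 rad14.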

Assay [5] can be described thus: NCI Yeast Anticancer Drug Screen. Data for the bub3 strain (AID 167). To be noted: S. cerevisiae bub3 mutant strain, at 50.0 µM, stronger effect = higher value. In short, it runs like this: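 Screening used yeast with an engineered genetic alteration affecting cell cycle control. Compound-exposed cultures were compared with vehicle cultures, and reduced growth was taken as inhibition.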

Assay [6] in a line: NCI Yeast Anticancer Drug Screen. Data for the mlh1 rad18 strain (AID 175). To be noted: S. cerevisiae mlh1 rad18 strain growth inhibition; at 50.0 µM; stronger effect = higher value. The essentials:
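Cells of a genetically altered yeast strain, deficient in DNA damage repair, were treated with compound. Their growth was then compared with that of vehicle-treated cultures to give inhibition.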

About 79,000 compounds went through this panel and 15% of them were active in at least one assay; those are over-represented in the sample as a whole. Values without a mark were called inactive. Activity calls are given as the source filed them. Cut-off read from the data, not from the text of the source: active = growth inhibition above about 70%; inactive = the rest.

As to `CC(=O)CC(C)=O.CC(=O)CC(C)=O.CC(=O)CC(C)=O.[Tb]`, the growth inhibition is -0.8% in assay [1]; -7.7% in assay [2]; -3.95% in assay [3]; 26.8% in assay [4]; -2.95% in assay [5]; -19.8% in assay [6].

Regarding `Nc1ccc([N+](=O)[O-])cc1`, the growth inhibition in assay [1] is -11.2%; in assay [2] it was 2.8%; in assay [3] it was -14.9%; in assay [4], -6.55%; in assay [5] it was -14.7%; in assay [6], -1%.

Consider `COc1ccc(C(O)(C(=O)OCCSC)c2ccc(OC)cc2)cc1`, for which the growth inhibition was -5.1% in assay [1]; 2.85% in assay [2]; -2.6% in assay [3]; -21.5% in assay [4]; 9% in assay [5]; 0.1% in assay [6].

As to `CN(N)/N=N/c1nc[nH]c1[N+](=O)[O-]`, the growth inhibition in assay [1] is -11.9%; in assay [2] it was -24.6%; in assay [3] it was -2.6%; in assay [4] it was 4.85%; in assay [5], -12.1%; in assay [6], -3.4%.

As for `O=C(Cc1ccc(N(CCCl)CCCl)cc1)NC1CCCC1`, the growth inhibition in assay [1] was -0.05%; in assay [2], -16.6%; in assay [3], -13.9%; in assay [4] it was -22.9%; in assay [5], -2.3%; in assay [6], 18.1%.

Regarding `CCCCCCCC(=O)[O][Pb]([CH2]C)([CH2]C)[CH2]C`, the growth inhibition in assay [1] is -7.8%; in assay [2], -29.2%; in assay [3], 1.95%; in assay [4] it was -1.5%; in assay [5], 0%; in assay [6], -21.3%.

For `CCOP(C)(=O)C(N)Cc1ccc(OC)c(OC)c1` (stereo not given), the growth inhibition in assay [1] is -39.6%; in assay [2] it was -59.5%; in assay [3], -40.1%; in assay [4], -16.4%; in assay [5] it was 1.1%; in assay [6] it was -34.5%.

Turning to `Cc1cc(C)c(O)c(CN2CCCCC2)c1`, the growth inhibition in assay [1] is 4.35%; in assay [2], 13.1%; in assay [3], 32.8%; in assay [4], -4%; in assay [5] it was 19.6%; in assay [6], 14.5%.

For the compound `Cn1c(O)c(N=NC(N)=S)c(=O)n(C)c1=O`, the growth inhibition is 30.6% in assay [1]; 20.4% in assay [2]; 8.95% in assay [3]; -20.4% in assay [4]; -20.3% in assay [5]; 14.6% in assay [6].

With `CCCCOCCOC(=O)CCl`, the growth inhibition in assay [1] is 9.1%; in assay [2], -21.1%; in assay [3], 33%; in assay [4] it was -14.8%; in assay [5], -4.95%; in assay [6], 14.8%.

In the case of `Nc1ccc(C(=O)N/N=C/c2ccc(N(CCBr)CCBr)cc2)cc1`, the growth inhibition was 42.9% in assay [1]; 22.4% in assay [2]; 25.5% in assay [3]; 1.95% in assay [4]; 5.3% in assay [5]; 54.2% in assay [6].

As for `Cc1ccc(P(=S)(c2ccccc2)c2ccccc2)c2ccccc12`, the growth inhibition in assay [1] was 9.9%; in assay [2] it was 0.45%; in assay [3], -1.5%; in assay [4] it was 10.6%; in assay [5] it was 20%; in assay [6], -4.25%.

On to `CCCCP(=O)(CCCC)CCCC.CCCCP(=O)(CCCC)CCCC.CCCCP(=O)(CCCC)CCCC.CCCCP(=O)(CCCC)CCCC.[Mn+2].[O-][Cl+3]([O-])([O-])O`, for which the growth inhibition in assay [1] is 13.3%; in assay [2], -57.7%; in assay [3], -24.6%; in assay [4], -17.5%; in assay [5] it was -21.9%; in assay [6] it was -17.9%.

In the case of `C/C=C/C(=O)[O-].N.N.N.N.N.[Co+3].[O-][Cl+3]([O-])([O-])[O-]`, the growth inhibition is -10.4% in assay [1]; -5.85% in assay [2]; -7.6% in assay [3]; 9.35% in assay [4]; -12.8% in assay [5]; -36.1% in assay [6].

As to `CCOP(=O)(OCC)SC=C(Cl)Cl`, the growth inhibition is -12.9% in assay [1]; 5.5% in assay [2]; 2.1% in assay [3]; -10.6% in assay [4]; 5% in assay [5]; 6.15% in assay [6].

With `CCC(C)C(=O)OC1CC2(C)C(c3ccoc3)OC(=O)CC23OC2(C)OC34C(OC(=O)C(C)C)C3(O)C(OC(=O)C5(C)OC5C)C5(C)CC3(O)C(C)(C5CC(=O)OC)C14O2` (stereo not given), the growth inhibition is 24.4% in assay [1]; 19.1% in assay [2]; 9.3% in assay [3]; 26.9% in assay [4]; 13.1% in assay [5]; -24.3% in assay [6].

For the compound `CC1(C)N=C(N)N=C(N)N1c1ccc(CCc2cc(Cl)ccc2S(=O)(=O)F)c(Cl)c1`, the growth inhibition in assay [1] was 99.5% (active); in assay [2], 99.7% (active); in assay [3] it was 99.7% (active); in assay [4], 99.2% (active); in assay [5], 99.3% (active); in assay [6], 99.5% (active).

Turning to `S=C(N=Nc1ccccc1)NNc1ccccc1.[Ni]`, the growth inhibition in assay [1] was 12.3%; in assay [2], -15.3%; in assay [3] it was 2%; in assay [4] it was 6.25%; in assay [5], 26.8%; in assay [6], 0.5%.

On to `NC1(C(=O)O)CCCC1`, for which the growth inhibition was -21.1% in assay [1]; -21.9% in assay [2]; -15.2% in assay [3]; -63.8% in assay [4]; -1.5% in assay [5]; -28.1% in assay [6].

Consider `O=C(O)c1ccc(=O)[nH]c1`, for which the growth inhibition was 25.6% in assay [1]; 7.85% in assay [2]; 10.2% in assay [3]; -22.1% in assay [4]; 13.9% in assay [5]; 19.6% in assay [6].
